What all share (assay): NCI-60 one-dose screen, 48 h (100 = growth as untreated, 0 = no growth, -100 = all killed)
Common to all, as to conditions: 10 µM unless noted

Test [1] concerns DU-145 prostate.
The subject of test [2] is K-562 leukemia.
The test system of test [3] is MALME-3M melanoma.
The test system of test [4] is MDA-MB-231 breast.
For test [5], the system named is RXF 393 renal.
Test [6] concerns SF-268 CNS.
In test [7] the test system is SF-295 CNS.
In test [8] the test system is SF-539 CNS.
For test [9], the system named is UACC-257 melanoma.
For test [10], the system named is M14 melanoma.
In test [11] the test system is HCT-15 colon.
Test [12] has as its system SNB-75 CNS.
Test [13] has as its system SNB-19 CNS.
For test [14], the system named is U251 CNS.
For test [15], the system named is PC-3 prostate.
Test [16] has as its system SK-MEL-5 melanoma.
Test [17] relates to UACC-62 melanoma.
Test [18] deals with LOX IMVI melanoma.
Test [19] deals with SK-MEL-28 melanoma.
The subject of test [20] is HT29 colon.

About 83,000 compounds went through this panel and 20% of them were active in at least one assay; those are over-represented in the sample as a whole.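 Cell lines were cultured in 96-well plates, exposed to a single compound concentration, and assessed for percent growth 48 hours later.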 Values without a mark were called inactive. Activity calls are given as the source filed them. How the source made its calls: active means growth percent below 10; inactive means the rest.

With `O=CN(SSN(C=O)C1CCCCC1)C1CCCCC1`, the growth in [1] is 115%; in [2] it was 52.3%; in [3] it was 73.9%; in test [4] it was 102%; in [5], 12.4%; in test [6], 103%. Moreover, the growth in test [7] was 105%; in test [8], 102%; in test [9], 124%; in [10], 92.7%; in [11], 109%; in test [12], 109%. The growth in test [13] is 99.9%; in [14], 109%; in test [15] it was 103%; in [16], 119%; in test [17] it was 85.5%; in test [18], 96.8%. Further, the growth in [19] was 116%.

For the molecule `N#Cc1c(-c2ccccc2)nc(SCC(=O)Nc2nc(-c3ccc(Cl)cc3)cs2)[nH]c1=O`, the growth in test [1] is 113%; in test [2], 94.2%; in test [3], 129%; in test [4], 120%; in test [5], 110%; in test [6], 103%. Moreover, the growth in test [7] is 98.2%; in [8] it was 100%; in [9], 97.4%; in test [10], 93.7%; in [11] it was 104%; in test [12], 84.3%. Also, the growth in [13] is 101%; in test [14], 95.3%; in test [15], 91.6%; in test [16], 97.9%; in test [17], 88.4%; in [18], 100%. The growth in test [19] is 101%.

`c1ccc(-c2nc3sc(-c4ccccc4)cn3n2)cc1`: the growth is 84.4% in test [1]; 88.5% in [2]; 124% in test [3]; 64.5% in [4]; 97.7% in test [5]; 92.3% in test [6]. Besides, the growth is 101% in test [7]; 98.7% in [8]; 86% in [9]; 86.7% in test [10]; 91.6% in test [11]; 84.3% in [12]. Besides, the growth in test [13] is 88.5%; in test [14], 93.6%; in [15], 63%; in [16], 80%; in test [17], 66.9%; in test [18] it was 83.3%. Moreover, the growth in test [19] was 107%.

For `O=C(O)C(c1ccccc1)N1C(=O)CSC1=S` (stereo unspecified), the growth in test [1] is 107%; in test [2] it was 103%; in [3], 107%; in test [4] it was 108%; in [5] it was 108%; in test [6], 94.4%. Moreover, the growth in [7] was 104%; in [8] it was 100%; in [9] it was 101%; in [10], 100%; in test [11], 103%; in [12] it was 72.8%. In addition, the growth was 102% in test [13]; 96.4% in test [14]; 101% in [15]; 102% in test [16]; 97.7% in test [17]; 97.2% in test [18]. In addition, the growth in test [19] was 99.5%.

As to `Cc1ccc(-c2nc3c(c(-c4ccccc4)nn3-c3ccccc3)c(-c3ccc(O)cc3)c2C#N)cc1`, the growth in test [1] is 60.5%; in test [2] it was 22.3%; in test [3] it was 75.1%; in [4] it was 45.9%; in [5], -10.4% (active); in test [6], 60.2%. Besides, the growth in [7] was -20.9% (active); in [8], 15.2%; in test [9], 93.9%; in test [10] it was 60.3%; in test [11], 28.8%; in test [12], 40.5%. Besides, the growth in [13] was 69.1%; in test [14] it was 41.6%; in [15], 34.3%; in test [16], 77.6%; in test [17], 63.7%; in [18] it was 12.2%. Also, in [19], the growth was 67.1%.

With `Oc1ccc(C#CCOc2ccccc2)cc1CNCCN(Cc1ccccn1)Cc1ccccn1`, the growth in [1] was 28.6%; in test [2] it was 8.65% (active); in test [3], 25.2%; in [4], 47%; in test [5], 16%; in test [6], 13%. Also, the growth is 4.52% (active) in test [7]; 11.3% in test [8]; 15.4% in test [9]; 6.22% (active) in test [10]; 4.51% (active) in [11]; 25.6% in [12]. In addition, the growth in test [13] is 20.7%; in test [14], 7.44% (active); in test [15], 27.7%; in test [16], 1.89% (active); in test [17] it was 9.83% (active); in test [18], 3.51% (active). In [19], the growth is 32.9%.

As to `O=C(N/N=C/[C@@H](O)[C@H](O)[C@H](O)CO)c1ccc(NC(=O)c2cccnc2)cc1`, the growth in [1] was 112%; in test [2], 103%; in test [3], 110%; in [4], 102%; in [5] it was 109%; in test [6], 98.5%. Besides, the growth was 101% in [7]; 103% in test [8]; 100% in test [9]; 106% in test [10]; 103% in test [11]; 105% in [20]. The growth is 90.3% in test [12]; 98.7% in test [13]; 101% in test [14]; 101% in test [15]; 99.5% in test [17]; 103% in [19].

On to `CCc1nnc(NC(=O)c2nnn(-c3ccccc3)c2-c2ccco2)s1`, for which the growth in [1] is 101%; in [2], 71.8%; in test [3], 98.9%; in [4], 92.9%; in test [5] it was 100%; in [6], 107%. In addition, the growth in test [7] is 87.2%; in [8], 99.7%; in [9], 102%; in test [10] it was 98.4%; in test [11] it was 51.5%; in [12] it was 89.6%. In addition, the growth in [13] was 93.9%; in test [14], 84%; in test [15] it was 64.7%; in test [16], 83.2%; in [17] it was 86.5%; in test [18] it was 89%. The growth in test [19] is 95.1%.
